Drawing on PubChem BioAssay AID493035 (The Scripps Research Institute Molecular Screening Center, 2011), this text covers inhibition for 56 compounds.

Each structure is given as a SMILES string. The whole screen tested about 2,000 compounds, of which about 45 (2%) were called active.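 The calls were made as follows: active = inhibition above the mean of all tested compounds plus 3 SD (cut at about 49% in these data); inactive = the rest.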 The entries come from a sample that favours actives as a whole.

As usually defined, the inhibition is the relative decrease from the control value, in per cent.

Perilipin-5 (Homo sapiens) + 1-acylglycerol-3-phosphate O-acyltransferase ABHD5 (Homo sapiens), sequence (Q00G26 whole entry, looked up): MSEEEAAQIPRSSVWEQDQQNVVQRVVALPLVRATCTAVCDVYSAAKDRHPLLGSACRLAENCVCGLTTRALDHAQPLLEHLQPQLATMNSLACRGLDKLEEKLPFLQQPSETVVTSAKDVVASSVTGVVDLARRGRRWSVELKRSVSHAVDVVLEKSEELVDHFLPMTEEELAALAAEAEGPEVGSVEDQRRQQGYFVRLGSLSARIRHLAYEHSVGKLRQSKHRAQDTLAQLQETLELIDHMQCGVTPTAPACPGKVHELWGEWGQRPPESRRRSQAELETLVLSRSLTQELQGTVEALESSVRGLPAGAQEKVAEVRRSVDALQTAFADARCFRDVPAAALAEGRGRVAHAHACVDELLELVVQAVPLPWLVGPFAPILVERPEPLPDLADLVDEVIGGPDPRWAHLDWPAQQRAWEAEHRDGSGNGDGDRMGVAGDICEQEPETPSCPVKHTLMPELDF
Perilipin-5 (Homo sapiens) + 1-acylglycerol-3-phosphate O-acyltransferase ABHD5 (Homo sapiens), sequence (Q8WTS1 whole entry, looked up): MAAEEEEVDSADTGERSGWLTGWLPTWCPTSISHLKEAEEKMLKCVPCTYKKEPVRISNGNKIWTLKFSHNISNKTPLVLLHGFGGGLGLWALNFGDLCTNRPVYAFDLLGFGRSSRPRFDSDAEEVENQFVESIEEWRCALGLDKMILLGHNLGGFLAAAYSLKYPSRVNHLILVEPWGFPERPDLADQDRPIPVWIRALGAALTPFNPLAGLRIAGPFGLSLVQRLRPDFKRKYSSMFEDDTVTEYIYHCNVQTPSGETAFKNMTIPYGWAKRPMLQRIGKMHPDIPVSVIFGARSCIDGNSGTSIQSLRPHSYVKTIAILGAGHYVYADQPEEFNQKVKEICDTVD

The test concerns the target Perilipin-5 (Homo sapiens) + 1-acylglycerol-3-phosphate O-acyltransferase ABHD5 (Homo sapiens) (UniProt Q00G26+Q8WTS1). As to the kind of experiment: ABHD5-PLIN5 interaction inhibitors, pilot screen, cell lysate, split luciferase complementation, luminescence, NIH validation set (AID 493035).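 Also: 0% = DMSO only wells while the 100% control is not stated.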 To be noted: split G. princeps luciferase complementation, lysates, 4 h; at 7.9 µM, stronger effect = higher value.
`COc1ccc(-c2nc(NC(C)=O)sc2-c2ccc(OC)cc2)cc1`: the inhibition is 2.96% (inactive).
Turning to `Cc1nonc1CN(C)C(=O)c1ccc(OC2CCN(C(=O)c3cccnc3)CC2)cc1`, the inhibition was 2.15% (inactive).
Consider `COc1ccccc1CCn1cnc2c3cc(C)ccc3n(C)c2c1=O`, for which the inhibition is 12.2% (inactive).
In the case of `CC(C)Cc1cc(C(=O)N2CCC(N3CCC(C(=O)N4CCCC4)CC3)CC2)n[nH]1` it was -3.07% (inactive); in that of `COc1ccc(C(=O)COc2ccc(F)cc2)c(O)c1`, -6.5% (inactive); in that of `CCN1/C(=C/C=C/C=C/c2sc3ccccc3[n+]2CC)Sc2ccccc21`, 70.5% (active).
In the case of `COc1ccc(C2=NOC(COc3ccc4c(C)cc(=O)oc4c3)C2)c(OC)c1` (stereo unspecified) it was 27.1% (inactive).
The figure for `O=C(/C=C/c1ccc2c(c1)OCCCO2)c1ccc2ccccc2c1O` is 26.6% (inactive); for `Cc1oc2c(C)c3oc(=O)c4c(c3cc2c1C)CCCC4` it is 1.69% (inactive).
Regarding `Cc1ccc(N2C(=O)c3ccccc3C2=O)cc1C`, the inhibition was -3.44% (inactive).
In the case of `O=c1nc2sc3ccccc3n2c(=O)n1-c1ccc(Cl)cc1` it was 5.72% (inactive); in that of `Cc1ccc(C2=NOC(=O)/C2=C\C=C\c2ccccc2)cc1`, 94.4% (active).
As for `CCCCc1oc2ccccc2c1C(=O)c1cc(I)c(OCCN(CC)CC)c(I)c1`, the inhibition is -3.91% (inactive).
In the case of `Cn1c(=O)[nH]c(=O)c2c1nc(NCc1ccco1)n2CCCc1ccccc1` it was -10% (inactive).
In the case of `COc1cccc2c(=O)c(C/C=C(/C)Cl)c(C)[nH]c12` it was -0.4% (inactive); in that of `CC(=O)CCc1oc2ccccc2c1-c1ccccc1`, -0.95% (inactive).
In the case of `C[C@]12CC[C@@H]3c4ccc(O)cc4C(=O)C[C@H]3[C@@H]1CC[C@@H]2O` it was 9.16% (inactive).
Take `C/C(=N/N1CCN(Cc2cccc3ccccc23)CC1)c1cccnc1`: the inhibition was -8.01% (inactive).
The figure for `COc1ccc(/C=C/C(=O)Nc2ccccc2C(=O)O)cc1OC` is -12.4% (inactive); for `COc1ccc(/C=C2\CC/C(=C\c3ccc(OC)c(OC)c3)C2=O)cc1OC` it is 72.8% (active); for `COCCCN1C(=O)/C(=C\c2cccs2)C(C(=O)OC)=C1C` it is 0.91% (inactive).
Take `O=C1ON=C(c2ccc(Cl)cc2)/C1=C/c1ccc(O)cc1`: the inhibition is 70.2% (active).
In the case of `O=C(/C=C/c1ccc(Cl)cc1)NCCc1ccccc1` it was 1.1% (inactive); in that of `NC(N)=N/N=C/c1ccc(OS(=O)(=O)c2ccccc2)cc1`, -1.57% (inactive).
In the case of `COc1ccc(CN2CCCCC2C(=O)Nc2ccc(OC)c(OCC(C)C)c2)cc1OC` (stereo unspecified) it was -8.58% (inactive); in that of `CC(C)(C)C(=O)N1CCCC1C(=O)O` (stereo unspecified), -7.48% (inactive); in that of `CC(=O)Nc1ccc2[nH]c(C)c(CC=C(Cl)Cl)c(=O)c2c1`, -10.7% (inactive).
In the case of `COc1ccc(CN(CCC(c2ccccc2)c2ccc(OC(C)C)cc2)C(=O)CCl)cc1OC` (stereo unspecified) it was 67% (active); in that of `CC12CCC(C(=O)N3CCc4ccccc43)(CC1=O)C2(C)C` (stereo unspecified), -4.02% (inactive); in that of `CCN(CC)C(=S)SSC(=S)N(CC)CC`, 95.2% (active).
Turning to `CC(C)C12CN3CC(C(C)C)(CN(C1)C3c1ccccc1O)C2=O` (stereo unspecified), the inhibition is 0.76% (inactive).
As to `COc1ccccc1/C=C/C(=O)OCCN1CCOCC1`, the inhibition was -8.59% (inactive).
The figure for `CCOC(=O)c1c(C)oc2cc(Br)c(OC(C)C(=O)OCC)cc12` (stereo unspecified) is -0.05% (inactive); for `CC1(C)C2CCC1(C(=O)O)c1nc3ccccc3nc12` (stereo unspecified) it is -0.64% (inactive); for `O=C1c2ccccc2C2(c3ccccc3)NCCN12` (stereo unspecified) it is 0.12% (inactive).
In the case of `CC1(C)c2ccccc2N2CC(=O)NC21/C=C/c1ccco1` (stereo unspecified) it was 50.2% (active); in that of `O=C(O)/C=C/c1cccc(OCc2ccccc2)c1`, -15.3% (inactive); in that of `O=C(O)C1CCN(C(=O)COc2ccc3c4c(c(=O)oc3c2)CCC4)CC1`, -5.81% (inactive).
The figure for `CC(C)C[C@H](NC(=O)NC(C)C)C(=O)O` is -0.17% (inactive); for `CCSC(SCC)[C@H](O)[C@@H](O)[C@H](O)[C@H](O)CO` it is -2.61% (inactive).
Take `O=C(CCCN1C(=O)/C(=C\c2cccc(Br)c2)SC1=S)Nc1cccnc1`: the inhibition is 28.1% (inactive).
Take `Cn1c(=O)c(C(=O)NCCO)c(O)c2ccccc21`: the inhibition was -4.23% (inactive).
On to `CCCCC/C=C\C[C@H](O)/C=C/c1cccc(C[C@H](O)CCCCO)n1`, for which the inhibition is 62.8% (active).
The figure for `CC1=CC(C)(C)N2C(=O)C3(NCCc4c3[nH]c3ccccc43)c3cc(C)cc1c32` (stereo unspecified) is -1.07% (inactive); for `CNS(=O)(=O)c1ccc(C)cc1` it is -16.6% (inactive).
For the compound `CCOc1ccc(N2C(=O)CNC2=S)cc1`, the inhibition was -13.8% (inactive).
The figure for `C/C(=N\NC(=O)c1ccccc1[N+](=O)[O-])c1ccc(Br)s1` is -7.54% (inactive); for `O=C(O)CCCCCN1C(=O)C(=O)/C(=C(/O)c2ccccc2)C1c1ccccc1` (stereo unspecified) it is -14.1% (inactive).
On to `O=C(CCCN1C(=O)/C(=C\c2cccs2)SC1=S)Nc1ccccn1`, for which the inhibition is -1.47% (inactive).
As for `C/C(=N\NC(=O)C1(C)CC1(Br)Br)c1ccc([N+](=O)[O-])cc1` (stereo unspecified), the inhibition was -8.2% (inactive).
For `O=C1CCCN1CCCn1cnc2c([nH]c3ccc(F)cc32)c1=O`, the inhibition was 1.78% (inactive).
With `CC(=Nc1ccccc1)C1=C(O)CCCC1=O`, the inhibition is 0.34% (inactive).
For `O=C(/C=C/Sc1ccccc1)c1ccccc1`, the inhibition is 85.6% (active).
The figure for `Cc1ccc(S(=O)(=O)NC(=O)Nc2cc(C)ccc2F)cc1` is -7.32% (inactive); for `COc1ccc(C(=O)Oc2ccc3c(C)cc(=O)oc3c2C(C)=O)cc1` it is 2.94% (inactive).
In the case of `CCN(CC)C(=O)c1sc(NC(=O)c2c(OC)cccc2OC)c(C#N)c1C` it was -4.18% (inactive).
